Data reported in the supplement of paper PMC10849652.
The full data set covers some 7,900 targets. This sample favours those with a hit. About 0.6% of all pairs of compound and target were hits.

What was measured:
Assay in all cases: log2 fold change, soluble protein after heating vs DMSO (PISA); higher = thermal stabilisation; K562 cells, 10 uM, 30 min; active = over 0.2 and 3.5 SD of the protein, either way, in both replicates (recomputed)
[1] = compound: Cc1ccc(NC(=O)c2ccc(CN3CC[C@H](N(C)C)C3)c(C(F)(F)F)c2)cc1Nc1nccc(-c2cncnc2)n1 [bafetinib]
Procedure, shortened: (§1)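 Thermal stability values are relative to control samples and come from duplicates. They are expressed as log2 fold changes. For measurement, K562 cells (2×10^6 cells/mL) received 10 μM compound for 30 min, and aliquots were heated for 3 min over 48°C-58°C, pooled, and extracted at 4°C in PBS with 0.5% NP-40. Soluble protein, the supernatant after 21,000xg for 90 min, was quantified by TMTpro 16plex LC-MS/MS with equalised channel sums.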

[2] = compound: Cc1cccc(CC(=O)N2CCc3c2ccc(-c2cn(C)c4ncnc(N)c24)c3F)n1
Procedure, shortened: as §1

[3] = compound: Cc1cn(-c2cc(NC(=O)c3ccc(C)c(Nc4nccc(-c5cccnc5)n4)c3)cc(C(F)(F)F)c2)cn1 [nilotinib]
Procedure, shortened: as §1

[4] = compound: Cc1nc(Nc2n[nH]c3c2CN(C(=O)N[C@H](CN(C)C)c2ccccc2)C3(C)C)c2sccc2n1
Procedure, shortened: as §1

[5] = compound: Cc1nc(Nc2ncc(C(=O)Nc3c(C)cccc3Cl)s2)cc(N2CCN(CCO)CC2)n1 [dasatinib]
Procedure, shortened: as §1

[6] = compound: Cc1ncc(-c2ccnc(Nc3ccc(S(C)(=O)=O)cc3)n2)n1C(C)C
Procedure, shortened: as §1

[7] = compound: Cn1cc(-c2ccc3c(c2)CCN3C(=O)Cc2cccc(C(F)(F)F)c2)c2c(N)ncnc21
Procedure, shortened: as §1

[8] = compound: Cn1cc(-c2ccc3nnc(C(F)(F)c4ccc5ncccc5c4)n3n2)cn1
Procedure, shortened: as §1

[9] = compound: Cn1cncc1[C@@](N)(c1ccc(Cl)cc1)c1ccc2c(c1)c(-c1cccc(Cl)c1)cc(=O)n2C [tipifarnib]
Procedure, shortened: as §1

[10] = compound: FC(F)(F)c1ccc(/C=C/c2nc(COc3ccc(CCCCn4ccnn4)cc3)co2)cc1 [mubritinib]
Procedure, shortened: as §1

[11] = compound: NC(=O)Nc1cc(-c2cccc(F)c2)sc1C(=O)N[C@H]1CCCNC1
Procedure, shortened: as §1

[12] = compound: NC(=O)c1cnc(N[C@@H]2CCCC[C@@H]2N)nc1Nc1cccc(-n2nccn2)c1
Procedure, shortened: as §1

[13] = compound: NC1(c2ccc(-c3nc4ccn5c(=O)[nH]nc5c4cc3-c3ccccc3)cc2)CCC1
Procedure, shortened: as §1

[14] = compound: NCC(=O)Nc1ccc(-n2nc(C(F)(F)F)cc2-c2ccc3c(ccc4ccccc43)c2)cc1
Procedure, shortened: as §1

[15] = compound: Nc1ccccc1NC(=O)c1ccc(CNC(=O)OCc2cccnc2)cc1 [entinostat]
Procedure, shortened: as §1

[16] = compound: O=C(CCCCCCC(=O)Nc1ccccc1)NO [vorinostat]
Procedure, shortened: as §1

[17] = compound: O=C(CCCCCCNC(=O)c1cnc(N(c2ccccc2)c2ccccc2Cl)nc1)NO [citarinostat]
Procedure, shortened: as §1

[18] = compound: O=C(O)c1ccc2c(c1)nc(Nc1cccc(Cl)c1)c1ccncc12 [silmitasertib]
Procedure, shortened: as §1

[19] = compound: O=C1NC(=O)C(c2cnc3ccccn23)=C1c1cn2c3c(cc(F)cc13)CN(C(=O)N1CCCCC1)CC2
Procedure, shortened: as §1

[20] = compound: c1cc(OCCN2CCCCC2)cc(-c2n[nH]c3ccc(-c4nnc[nH]4)cc23)c1
Procedure, shortened: as §1

Measured: log2 fold change

NUP210 (UniProt Q8TEM1)
inactive: [1] -0.178 | [2] 0.053 | [3] -0.125 | [4] -0.009 | [5] -0.118 | [6] -0.038 | [7] 0.055 | [8] 0 | [9] -0.039 | [10] 0.034 | [11] 0.022 | [12] -0.173 | [13] -0.19 | [14] -0.126 | [15] 0.047 | [16] 0.054 | [17] 0.022 | [18] -0.033 | [19] -0.004 | [20] -0.023

MUL1 (UniProt Q969V5)
Chain of UniProt Q969V5 (Q969V5 whole entry, looked up): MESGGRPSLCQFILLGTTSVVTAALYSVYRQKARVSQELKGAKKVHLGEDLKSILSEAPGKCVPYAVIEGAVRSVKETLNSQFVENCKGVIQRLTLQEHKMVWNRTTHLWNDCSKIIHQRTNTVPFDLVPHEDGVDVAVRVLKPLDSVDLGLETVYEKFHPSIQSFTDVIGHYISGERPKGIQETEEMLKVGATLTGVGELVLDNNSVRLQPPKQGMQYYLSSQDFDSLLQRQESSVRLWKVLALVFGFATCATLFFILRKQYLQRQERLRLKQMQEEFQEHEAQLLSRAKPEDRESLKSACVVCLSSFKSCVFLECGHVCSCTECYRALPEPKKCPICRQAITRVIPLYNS
active: [13] 0.648
inactive: [1] -0.018 | [2] 0.042 | [3] 0.004 | [4] 0.044 | [5] 0.011 | [6] -0.059 | [7] 0.036 | [8] 0.016 | [9] -0.037 | [10] -0.023 | [11] -0.029 | [12] -0.041 | [14] -0.024 | [15] -0.007 | [16] 0.086 | [17] -0.002 | [18] -0.018 | [19] -0.021 | [20] -0.049

NOP2 isoform 4 (UniProt P46087)
Chain of UniProt P46087 (P46087 whole entry, looked up): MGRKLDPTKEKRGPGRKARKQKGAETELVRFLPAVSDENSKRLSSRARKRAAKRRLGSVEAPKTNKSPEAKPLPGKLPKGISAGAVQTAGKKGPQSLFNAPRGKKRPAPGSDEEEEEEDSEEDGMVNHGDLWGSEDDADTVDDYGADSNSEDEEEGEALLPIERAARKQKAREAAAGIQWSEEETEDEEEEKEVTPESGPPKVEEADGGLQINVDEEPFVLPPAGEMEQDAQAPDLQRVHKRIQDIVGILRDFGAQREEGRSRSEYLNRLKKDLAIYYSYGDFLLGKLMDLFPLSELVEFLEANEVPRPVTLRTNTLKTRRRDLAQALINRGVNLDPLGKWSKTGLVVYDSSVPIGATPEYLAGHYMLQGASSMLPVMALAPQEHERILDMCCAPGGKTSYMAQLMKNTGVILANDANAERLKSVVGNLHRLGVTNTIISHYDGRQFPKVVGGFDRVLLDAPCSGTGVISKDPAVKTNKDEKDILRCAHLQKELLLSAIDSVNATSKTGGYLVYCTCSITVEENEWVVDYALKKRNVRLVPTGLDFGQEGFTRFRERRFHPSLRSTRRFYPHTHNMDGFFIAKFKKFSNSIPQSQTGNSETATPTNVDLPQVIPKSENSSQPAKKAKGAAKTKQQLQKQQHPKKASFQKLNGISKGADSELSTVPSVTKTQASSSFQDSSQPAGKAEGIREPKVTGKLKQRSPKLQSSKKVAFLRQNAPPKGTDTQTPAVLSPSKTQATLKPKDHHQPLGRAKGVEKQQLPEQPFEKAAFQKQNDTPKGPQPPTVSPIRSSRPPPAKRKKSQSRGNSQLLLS
inactive: [1] 0.274 | [2] -0.065 | [3] 0.111 | [4] 0.066 | [5] 0.344 | [6] 0.096 | [7] -0.568 | [8] -0.319 | [9] 0.214 | [10] -0.304 | [11] 0.205 | [12] 0.241 | [13] 0.408 | [14] 0.3 | [15] -0.163 | [16] 0.014 | [17] -0.04 | [18] 0.288 | [19] 0.344 | [20] -0.095

NAPG (UniProt Q99747)
Chain of UniProt Q99747 (Q99747 whole entry, looked up): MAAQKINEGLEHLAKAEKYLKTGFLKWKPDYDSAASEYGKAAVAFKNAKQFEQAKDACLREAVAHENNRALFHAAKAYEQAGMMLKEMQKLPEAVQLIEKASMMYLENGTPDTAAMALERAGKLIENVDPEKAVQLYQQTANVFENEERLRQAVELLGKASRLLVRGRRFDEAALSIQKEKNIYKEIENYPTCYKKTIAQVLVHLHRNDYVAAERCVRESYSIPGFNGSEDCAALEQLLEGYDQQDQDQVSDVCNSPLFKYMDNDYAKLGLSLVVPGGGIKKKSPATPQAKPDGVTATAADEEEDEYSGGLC
inactive: [1] 0 | [2] 0.128 | [3] -0.057 | [4] -0.157 | [5] -0.133 | [6] -0.011 | [7] 0.034 | [8] 0.033 | [9] -0.094 | [10] 0.062 | [11] -0.027 | [12] -0.087 | [13] -0.085 | [14] -0.094 | [15] 0.102 | [16] 0.117 | [17] 0.075 | [18] 0.032 | [19] -0.029 | [20] -0.017

OSTM1 (UniProt Q86WC4)
Chain of UniProt Q86WC4 (Q86WC4 whole entry, looked up): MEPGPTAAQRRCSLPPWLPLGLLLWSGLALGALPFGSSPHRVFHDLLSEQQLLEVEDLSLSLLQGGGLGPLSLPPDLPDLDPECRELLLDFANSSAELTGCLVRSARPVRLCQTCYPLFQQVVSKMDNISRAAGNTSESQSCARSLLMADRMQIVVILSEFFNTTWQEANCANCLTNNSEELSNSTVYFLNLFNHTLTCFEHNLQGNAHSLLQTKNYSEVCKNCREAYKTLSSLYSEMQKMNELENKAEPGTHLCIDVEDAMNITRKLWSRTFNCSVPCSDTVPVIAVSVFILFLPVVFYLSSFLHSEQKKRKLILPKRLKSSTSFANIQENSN
active: [13] -0.319
inactive: [1] -0.208 | [2] 0.091 | [3] 0.044 | [4] 0.017 | [5] -0.086 | [6] -0.068 | [7] 0.076 | [8] 0.029 | [9] 0.008 | [10] -0.048 | [11] -0.035 | [12] -0.029 | [14] 0.003 | [15] 0.006 | [16] 0.072 | [17] 0.064 | [18] 0.034 | [19] -0.037 | [20] -0.037

NELFB isoform 2 (UniProt Q8WX92)
Chain of UniProt Q8WX92 (Q8WX92 whole entry, looked up): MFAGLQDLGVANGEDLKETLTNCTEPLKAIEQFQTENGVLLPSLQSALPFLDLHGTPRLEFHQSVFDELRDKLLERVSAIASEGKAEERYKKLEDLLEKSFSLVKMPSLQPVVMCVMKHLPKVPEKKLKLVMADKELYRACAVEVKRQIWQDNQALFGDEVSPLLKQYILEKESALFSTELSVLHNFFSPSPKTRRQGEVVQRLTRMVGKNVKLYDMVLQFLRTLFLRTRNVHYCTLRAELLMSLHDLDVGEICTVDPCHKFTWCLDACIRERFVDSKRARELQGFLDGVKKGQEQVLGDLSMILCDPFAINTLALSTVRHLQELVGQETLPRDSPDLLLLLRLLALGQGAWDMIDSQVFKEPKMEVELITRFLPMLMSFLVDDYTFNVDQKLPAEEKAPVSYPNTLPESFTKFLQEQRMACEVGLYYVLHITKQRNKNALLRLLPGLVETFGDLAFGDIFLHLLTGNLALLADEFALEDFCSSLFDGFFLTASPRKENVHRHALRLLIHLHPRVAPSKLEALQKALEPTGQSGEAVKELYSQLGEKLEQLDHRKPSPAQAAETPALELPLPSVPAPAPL
inactive: [1] -0.088 | [2] 0.046 | [3] -0.135 | [4] -0.123 | [5] -0.189 | [6] 0.05 | [7] 0.032 | [8] 0.014 | [9] -0.081 | [10] 0.03 | [11] -0.021 | [12] -0.016 | [13] -0.074 | [14] -0.107 | [15] 0.062 | [16] 0.059 | [17] 0.102 | [18] 0.021 | [19] -0.086 | [20] -0.001

NPEPPS (UniProt P55786)
Chain of UniProt P55786 (P55786 whole entry, looked up): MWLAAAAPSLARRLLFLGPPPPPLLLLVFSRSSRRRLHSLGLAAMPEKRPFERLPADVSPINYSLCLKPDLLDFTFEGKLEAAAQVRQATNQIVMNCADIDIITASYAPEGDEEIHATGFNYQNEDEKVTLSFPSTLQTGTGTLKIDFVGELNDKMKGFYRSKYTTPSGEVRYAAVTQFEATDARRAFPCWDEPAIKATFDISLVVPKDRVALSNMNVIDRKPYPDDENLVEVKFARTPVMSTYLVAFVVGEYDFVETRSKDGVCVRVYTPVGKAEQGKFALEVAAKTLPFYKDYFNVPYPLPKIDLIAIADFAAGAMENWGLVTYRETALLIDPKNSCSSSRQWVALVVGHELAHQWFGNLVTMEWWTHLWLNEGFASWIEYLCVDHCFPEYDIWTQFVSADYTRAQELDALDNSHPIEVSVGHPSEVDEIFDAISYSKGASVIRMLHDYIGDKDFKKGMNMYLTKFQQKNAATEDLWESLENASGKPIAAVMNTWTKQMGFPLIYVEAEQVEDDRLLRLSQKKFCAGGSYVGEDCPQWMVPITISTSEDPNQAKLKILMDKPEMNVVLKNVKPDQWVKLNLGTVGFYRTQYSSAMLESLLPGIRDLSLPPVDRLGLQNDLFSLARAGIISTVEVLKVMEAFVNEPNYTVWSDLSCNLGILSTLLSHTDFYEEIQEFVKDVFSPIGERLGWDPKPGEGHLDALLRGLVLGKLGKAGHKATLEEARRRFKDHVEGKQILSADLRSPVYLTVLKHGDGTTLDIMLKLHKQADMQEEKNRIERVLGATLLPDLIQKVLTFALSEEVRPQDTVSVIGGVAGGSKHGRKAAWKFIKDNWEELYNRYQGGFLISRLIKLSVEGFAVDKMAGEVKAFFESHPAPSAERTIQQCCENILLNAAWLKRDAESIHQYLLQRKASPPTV
inactive: [1] 0.031 | [2] 0.011 | [3] 0.002 | [4] 0.121 | [5] -0.083 | [6] -0.063 | [7] 0.085 | [8] 0.02 | [9] -0.032 | [10] 0.102 | [11] -0.02 | [12] -0.035 | [13] -0.046 | [14] -0.041 | [15] -0.007 | [16] 0.076 | [17] 0.048 | [18] -0.038 | [19] -0.003 | [20] -0.03

NMT2 (UniProt O60551)
Chain of UniProt O60551 (O60551 whole entry, looked up): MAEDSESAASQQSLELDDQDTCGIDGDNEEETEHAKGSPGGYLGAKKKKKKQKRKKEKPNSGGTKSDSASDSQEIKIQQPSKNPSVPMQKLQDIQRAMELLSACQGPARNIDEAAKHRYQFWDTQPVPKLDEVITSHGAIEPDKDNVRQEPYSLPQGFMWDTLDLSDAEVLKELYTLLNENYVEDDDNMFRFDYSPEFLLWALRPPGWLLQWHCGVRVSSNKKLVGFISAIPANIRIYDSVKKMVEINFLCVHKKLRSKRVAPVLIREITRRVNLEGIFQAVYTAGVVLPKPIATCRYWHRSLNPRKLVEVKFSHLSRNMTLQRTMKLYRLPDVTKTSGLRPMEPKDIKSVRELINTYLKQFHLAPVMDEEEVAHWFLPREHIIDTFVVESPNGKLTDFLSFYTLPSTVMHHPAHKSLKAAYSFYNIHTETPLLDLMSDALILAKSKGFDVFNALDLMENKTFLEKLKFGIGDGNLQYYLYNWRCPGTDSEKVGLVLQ
inactive: [1] 0.021 | [2] 0.047 | [3] 0.018 | [4] 0.083 | [5] -0.088 | [6] -0.031 | [7] -0.003 | [8] 0.03 | [9] -0.015 | [10] 0.041 | [11] 0 | [12] -0.089 | [13] -0.168 | [14] -0.164 | [15] -0.004 | [16] -0.049 | [17] 0.007 | [18] -0.028 | [19] -0.017
active: [20] -0.491
